According to article PMC4336329 (PLoS ONE, 2015):
Among all 310,000 compounds or so, about 14,000 (4.5%) showed an effect of 50% or more. The effect is printed as a negative number. The sample holds strong results, similar compounds and a random draw of the others, so the mix is not that of the screen.

target: human ether-à-go-go-related gene (hERG) potassium channel (human, UniProt Q12809); assay: primary screen, population patch clamp on CHO cells stably expressing hERG; higher = less effect of the substance
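Also: peak tail current of the secondary pulse compared with the same well before compound.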

Chain of human ether-à-go-go-related gene (hERG) potassium channel (Q12809 whole entry, looked up): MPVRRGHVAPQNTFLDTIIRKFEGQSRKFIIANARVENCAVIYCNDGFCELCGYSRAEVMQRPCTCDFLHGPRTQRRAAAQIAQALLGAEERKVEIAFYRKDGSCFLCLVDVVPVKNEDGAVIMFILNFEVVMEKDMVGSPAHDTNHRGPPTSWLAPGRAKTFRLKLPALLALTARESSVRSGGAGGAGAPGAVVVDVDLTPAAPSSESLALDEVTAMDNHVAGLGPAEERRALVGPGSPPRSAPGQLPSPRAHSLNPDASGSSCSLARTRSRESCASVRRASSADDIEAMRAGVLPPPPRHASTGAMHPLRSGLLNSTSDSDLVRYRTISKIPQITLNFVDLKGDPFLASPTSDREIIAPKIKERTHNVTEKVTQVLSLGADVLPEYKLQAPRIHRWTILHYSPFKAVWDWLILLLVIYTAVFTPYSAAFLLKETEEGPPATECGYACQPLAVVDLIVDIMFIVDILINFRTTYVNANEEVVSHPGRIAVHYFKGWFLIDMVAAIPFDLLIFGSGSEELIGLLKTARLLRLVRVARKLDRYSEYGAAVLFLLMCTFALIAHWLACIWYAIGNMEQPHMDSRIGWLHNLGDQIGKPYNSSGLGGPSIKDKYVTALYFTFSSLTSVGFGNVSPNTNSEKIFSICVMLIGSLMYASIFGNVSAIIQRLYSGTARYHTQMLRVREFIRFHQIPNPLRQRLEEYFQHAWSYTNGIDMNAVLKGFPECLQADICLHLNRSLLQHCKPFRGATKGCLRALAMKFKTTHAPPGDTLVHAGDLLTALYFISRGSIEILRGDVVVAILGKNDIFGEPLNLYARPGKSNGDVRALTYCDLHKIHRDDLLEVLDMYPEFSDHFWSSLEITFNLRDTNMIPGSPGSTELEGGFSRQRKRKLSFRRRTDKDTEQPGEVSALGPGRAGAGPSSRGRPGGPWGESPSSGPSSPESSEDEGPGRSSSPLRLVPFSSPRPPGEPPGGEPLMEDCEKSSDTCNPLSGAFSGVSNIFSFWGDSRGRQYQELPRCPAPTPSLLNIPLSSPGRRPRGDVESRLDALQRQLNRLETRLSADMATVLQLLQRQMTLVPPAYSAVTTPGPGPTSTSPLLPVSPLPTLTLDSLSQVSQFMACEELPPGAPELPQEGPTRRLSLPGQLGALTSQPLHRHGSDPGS

| SMILES | hERG current change (%, negative = inhibition) at 10uM [%] |
| --- | --- |
| CCN(CC)c1ccc2cc(C(N)=O)c(=N)oc2c1 | -58.5 |
| CCN1C(=O)C(=C2C=C(C)N(Cc3ccco3)C(C)=C2)C(=O)N(CC)C1=S | -35 |
| O=C(N/C(=C\c1cccnc1)c1nc2ccccc2[nH]1)c1cccc(Br)c1 | -54.9 |
| COc1ccccc1N1CCN(C(=O)c2ccc(Cn3c(=S)[nH]c4cc5c(cc4c3=O)OCO5)cc2)CC1 | 21.3 |
| Cc1cc2oc(C(=O)Nc3c(C)n(C)n(-c4ccccc4)c3=O)c(C)c2cc1Cl | -72.2 |
| Cc1ccc(NC(=O)CN2CCOCC2)cc1 | 14.1 |
| N=c1c2c(-c3ccccc3)c(-c3ccccc3)n(Cc3ccco3)c2ncn1CCCn1ccnc1 | -74.3 |
| O=C(c1cc([N+](=O)[O-])ccc1Cl)N1CCN(c2ccccc2)CC1 | -6.43 |
| CCOC(=O)[C@@H]1[C@H]2COc3ccc(Br)cc3[C@H]2N2C(=O)N(c3ccc(C)cc3)C(=O)[C@]12C | -4.14 |
| COc1ccc(CN2CCNC(=O)C2CC(=O)NCc2cn[nH]c2-c2ccccc2)c(F)c1 (stereo not shown) | -1.07 |
| O=C(Nc1cccc(F)c1)C1CCCCC1 | -9.22 |
| Cc1ccc(-c2cc(C(=O)N3CCN(c4ncccn4)CC3)c3ccccc3n2)cc1 | -40.9 |
| COC(=O)N/N=C\c1ccc(OC/C=C/c2ccccc2)c(OC)c1 | 6.04 |
| CC1(C)Cc2c(c(N3CCOCC3)nc3sc(-c4ccc(C(=O)O)o4)c(N)c23)CO1 | -15.2 |
| CN(Cc1ccccc1)C(=O)c1ccc(NC(=O)Cc2cccc(NC(=O)C3CCN(C(=O)C4CCCCC4)CC3)c2)cc1 | 8.47 |
| O=S(=O)(c1ccccc1)c1nc(-c2ccco2)oc1NCCCN1CCOCC1 | -6.01 |
| O=C(COC(=O)c1cnccn1)NCc1ccc(Cl)cc1 | -3.54 |
| CCOc1ccccc1CN1CCC(n2nccc2NC(=O)CCc2ccccc2)CC1 | -38.6 |
| CN(Cc1ccccc1)CC(O)COc1ccc(CNCc2cccnc2)cc1 (stereo not shown) | 1.13 |
| COCC(=O)N1CCC(Oc2ccc(C(=O)NCCCC3CCCC3)cc2)CC1 | -71.5 |
| Cc1ccc(C)c(OCC(O)CN2CCC(CN3C(=O)c4cccc5cccc(c45)C3=O)CC2)c1.Cl (stereo not shown) | -68.2 |
| NNC(=O)c1oc2nc(-c3ccco3)cc(-c3ccco3)c2c1N | -12.8 |

| SMILES | hERG current change (%, negative = inhibition) at 10uM [%] |
| --- | --- |
| CCn1c(COc2ccc(OC)cc2)nc2ccccc21 | -19.8 |
| O=C(CSc1nc(Nc2ccccc2)nc(N2CCOCC2)n1)NC1CCCCC1 | -3.3 |
| COc1cc(/C=N/n2nnnc2N)cc(OC)c1OC | -0.774 |
| N/C(=N\OC(=O)Nc1ccccc1)c1ncc([N+](=O)[O-])s1 | -2.31 |
| CCOC(=O)C1CCN(C(=S)Nc2cc(OC)c(OC)cc2C(=O)OC)CC1 | -10.9 |
| CSc1ccc(CCNC(=O)C2CCCN(c3ncnc4c3nc3n4CCCCC3)C2)cc1 (stereo not shown) | -61.8 |
| COC(=O)C1CCN(C(=O)Nc2ccccc2)CC1 | 24.3 |
| O=C(NCc1ccccc1F)C1CCN(S(=O)(=O)c2ccccc2)CC1 | -12.1 |
| CNC(=O)C(=O)NCCCN1CCOCC1 | 7.92 |
| Cc1[nH]nc2c1C(c1cccs1)C(C#N)=C(N)O2 (stereo not shown) | 5.07 |
| Cc1ccccc1C(=O)N1CCC(C(=O)N(C)CC(=O)Nc2cccc(F)c2)CC1 | 12.4 |
| CCC(Oc1ccccc1)C(=O)Nc1cc(Cl)ccc1-n1cncn1 (stereo not shown) | -14.1 |
| COc1ccc2[nH]c(C)c(CCNC(=S)Nc3ccccc3OC)c2c1 | 8.79 |
| C=CCn1c(SCC(=O)Nc2cccc(C)c2)nnc1-c1cnccn1 | -71.9 |
| O=C(COc1ccc(Br)cc1)NNC(=O)c1ccc(-n2cncn2)c([N+](=O)[O-])c1 | -61 |
| Nc1nc(N2CCCCC2)nc(N2CCCCC2)n1 | -78.2 |
| CN1C(=O)c2ccc(NC(=O)CCS(=O)(=O)c3ccccc3)cc2C1=O | -3.01 |
| c1ccc2sc(-c3ccc4c(c3)OCO4)nc2c1 | -3.16 |
| CCOC(=O)c1nn(-c2ccccc2)c(=O)cc1SC(C)C | -19.1 |
| COC(=O)c1ccccc1NC(=O)c1cccs1 | 1.38 |
| CCOC(=O)Cc1csc(NC(=O)Cc2ccc(C)cc2)n1 | -18 |
